SMILES strings stand for the structures. Hit rate of the full screen: of about 290,000 compounds, about 11,000 (3.8%) were called active. For the sample, actives were picked, then their nearest neighbours and some compounds at random. Unmarked numbers belong to inactive results.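 How the source made its calls: active means mean replicate inhibition above about 79%, with every replicate also reaching it (limit read from the data); inconclusive means only one of the two criteria met; inactive means mean below limit and not every replicate reaching it.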

For this experiment, the target named is FAD-linked sulfhydryl oxidase ALR (Homo sapiens) (UniProt P55789). In words: ALR-catalysed DTT oxidation blockers – biochemical, H2O2 detection, HRP-luminol luminescence, single point, primary screen (AID 485317). Conditions: purified ALR, hits give high values, concentration not given here.
Sequence of FAD-linked sulfhydryl oxidase ALR (Homo sapiens) (P55789 whole entry, looked up): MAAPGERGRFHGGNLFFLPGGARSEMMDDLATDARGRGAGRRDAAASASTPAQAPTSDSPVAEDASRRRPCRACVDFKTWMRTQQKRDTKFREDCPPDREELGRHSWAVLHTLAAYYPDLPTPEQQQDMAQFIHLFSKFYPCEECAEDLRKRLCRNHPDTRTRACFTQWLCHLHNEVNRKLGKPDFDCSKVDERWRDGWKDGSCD
Take `CC(NC(=O)c1cccc(S(=O)(=O)N2CCc3ccccc3C2)c1)c1ccco1` (stereo not given): the inhibition (commonly the relative decrease from the control value, in per cent) is -3.35%.
To `CN(Cc1ccccc1)C(=O)CCc1ccccc1` belongs 26.4%.
Consider `O=C(CNC(=O)c1ccccc1F)OCC(=O)c1c[nH]c2ccccc12`, for which the inhibition is -4.95%.
In the case of `COc1ccc(C(CNC(=O)c2ccc(S(=O)(=O)Nc3ccccc3C)cc2)N2CCOCC2)cc1` (stereo not given), the inhibition is 1.74%.
Turning to `CCOc1ccc(Br)cc1CSC(=N)N`, the inhibition is 98.3% (active).
To `C=C1CCC(N(O)c2cc(C)on2)C(=C)CCC2C1CC2(C)C` (stereo not given) belongs 4.12%; to `CCCN(CC(=O)Nc1ccccc1C)C(=O)c1ccc2[nH]c3c(c2c1)CC(C)CC3` (stereo not given), -1.42%; to `CC1=C(C(=O)NC2CC(C)(C)Cc3c2cnn3-c2ccc(C)cc2)OCCO1` (stereo not given), -16.8%.
For `CCC(=O)c1cc(F)ccc1OCC(=O)Nc1ccc2c(c1)OCCO2`, the inhibition was -1.15%.
Under `Cc1ccc(Nc2c3c(nc4ccccc24)CCC3)cc1` stands 98.4% (active); under `O=C(NNc1cc(Cl)cc(Cl)c1)c1c(F)cccc1Cl`, 3.41%; under `O=C(NCCCN1CCCC1=O)c1cccc(S(=O)(=O)NCc2ccccc2)c1`, 0.0635%.
In the case of `CCc1noc(C)c1C(=O)Oc1ccc(N(C)S(=O)(=O)c2ccc(C)c(C)c2)cc1`, the inhibition is 22.1%.
To `O=C(c1ccc(F)c(S(=O)(=O)N2CCOCC2)c1)N(CCc1ccccc1)Cc1ccccc1` belongs -7.64%; to `CN(C)S(=O)(=O)c1cccc(-c2nn(-c3ccccc3)cc2/C=C2\SC(=S)N(CC(=O)O)C2=O)c1`, 95.8% (active).
As to `COc1ccc(NC(=O)CSc2nc3ccccc3c(=O)n2C)cc1`, the inhibition is -13.7%.
To `O=C1COc2ccc(C(=O)CSc3ccc(Br)cc3)cc2N1` belongs -4.57%; to `O=C(Cn1nc(Cc2cccnc2)c2ccccc2c1=O)NCC1CCCO1` (stereo not given), 98% (active); to `Cc1cccc(NC(=O)CN2C(=O)c3ccccc3C2=O)c1C`, 2.16%.
To `CC1=NN(c2ccc(Cl)c(C(=O)O)c2)C(=O)/C1=C/c1ccc(-c2ccccc2[N+](=O)[O-])o1` belongs 71.4%.
To `COc1ccc(NC(=O)CSc2nc(C)cs2)cc1` belongs -14.7%; to `O=C(CSc1nc2ccccc2c(=O)n1Cc1ccc(F)cc1)NCC1CCCO1` (stereo not given), -7.08%; to `COc1ccc(Cl)cc1NC(=O)CN(C)C(=O)c1cc2ccccc2cc1OC`, -4.22%.
For the molecule `Cc1cccc(NC(=O)c2nc(S(=O)(=O)Cc3ccccc3)ncc2Cl)c1`, the inhibition was 4.68%.
To `CCCCn1c(N)c(N(CC(C)C)C(=O)CN(C)S(=O)(=O)c2ccc(F)cc2)c(=O)[nH]c1=O` belongs -15.2%; to `Cc1ccc(S(=O)(=O)N2CCCCC2)cc1C(=O)N(C)CC(=O)Nc1cccc(F)c1`, -10.8%; to `Oc1[nH]c2ccc(Br)cc2c1N=Nc1nn[nH]n1`, 89.8% (active).
Under `Cc1ccc(S(=O)(=O)N2CCN(C(=O)c3cccs3)CC2)cc1` stands -6.58%; under `Cc1nc2ccccc2c(=O)n1NC(=O)c1ccccc1`, -10.2%; under `CC(CNC(=O)Cn1cnc2c(OCc3ccccc3)ncnc21)c1ccccc1` (stereo not given), -1.23%.
To `NC(=O)C1CCN(C(=O)c2ccc3c(=O)n(Cc4cccc(Br)c4)c(=S)[nH]c3c2)CC1` belongs 1.47%; to `Cc1c(OC(C)C(=O)N[C@@H](Cc2ccccc2)C(=O)O)ccc2c3c(c(=O)oc12)CCCC3` (stereo not given in full), 86.8% (active).
Regarding `Cc1cccc(NC(=O)C2CCN(S(=O)(=O)c3cccc4cccnc34)CC2)c1`, the inhibition was 88.1% (active).
Under `CN(C(=O)CN1C(=O)/C(=C/c2ccc(Cl)cc2)SC1=S)C1CCS(=O)(=O)C1` (stereo not given) stands -8.19%; under `Cc1cc(=O)[nH]c(SCC(=O)Nc2ccc(Br)cc2)n1`, -7.33%.
To `CCOC(=O)c1sc(NC(=O)CSc2n[nH]c(CC)n2)nc1C` belongs -1.87%; to `CN(C)C(=O)CSc1n[nH]c(-c2ccco2)n1`, -5.75%.
On to `Cc1ccc(C2SCC(=O)N2c2ccccc2)cc1` (stereo not given), for which the inhibition was 98.3% (active).
To `CC(C)CN(C(=O)CSc1ncnc2sccc12)C1CCS(=O)(=O)C1` (stereo not given) belongs 5.3%; to `O=S(=O)(NCCCc1ccccc1)c1ccc(Br)cc1`, 2.4%.
With `O=C(O)c1ccc(/C=N/Nc2nc(N3CCCCC3)nc(N3CCCCC3)n2)cc1`, the inhibition is 3.03%.
On to `COc1cc(C(=O)NCc2ccncc2)cc(Br)c1OCc1ccccc1`, for which the inhibition was -6.06%.
To `Brc1ccc(CSc2ccc(-c3ccco3)nn2)cc1` belongs 98.2% (active); to `O=C(NC(=O)c1ccccc1)NC(=O)c1ccccc1`, 0.464%.
On to `CC(C)(C)OC(=O)CNC(=O)c1[nH]cnc1C(=O)N[C@@H](CCCCN)C(=O)OC(C)(C)C`, for which the inhibition was 2.52%.
To `CCOc1ccc(NC(=O)CN2CCN(CC(=O)Nc3ccc(OC)cc3)CC2)cc1` belongs -10.2%; to `O=C1C=C(c2ccccc2)CCC1`, 0.158%.
Under `c1ccc(Nc2n[nH]nc2-c2ccccc2)cc1` stands 100% (active); under `Cc1ccc(N2C(=O)N3[C@@H]4c5ccccc5OC[C@@H]4[C@@H](c4ccccc4)[C@@]3(C)C2=O)cc1`, 3%; under `CCOC(=O)c1c(NC(=O)C(C)Sc2c[nH]c3ccccc23)sc2c1CCC2` (stereo not given), 94.5% (active).
For `CC(C)NC(=O)N1CCN(c2ccncc2S(=O)(=O)N2CCCCC2)CC1`, the inhibition is -2.12%.
Under `Clc1ccc(Nc2nc(-c3cccs3)cs2)nc1` stands -1.13%; under `Clc1ccc(CN2CCN(/N=C/c3cccnc3)CC2)cc1`, 14.2%; under `CCC(CO)Oc1cc(NC(=O)c2cccc3ccccc23)c2ncn(C(C)C)c2c1` (stereo not given), -21.2%.
Regarding `O=C(c1ccc(Cl)s1)N(Cc1nnc(-c2ccccc2Cl)o1)C1CC1`, the inhibition was -3.36%.
In the case of `Cc1ccc(NS(=O)(=O)c2ccc(C(C)C)cc2)cc1S(=O)(=O)N1CCOCC1`, the inhibition was 4.5%.
`CC1=CC(C)(C)Nc2ccc(OC(=O)C(Cc3ccccc3)N3C(=O)C4CCCCC4C3=O)cc21` (stereo not given): the inhibition is -22.1%.
To `c1ccc(-c2cnc(CN3CCN(c4ccccc4)CC3)o2)cc1` belongs 88.2% (active); to `COc1cccc(-c2ccc3c(c2)S(=O)(=O)c2cccc(C(=O)O)c2C3=O)c1OC`, -0.409%; to `CC(=O)NC1CC2CCCC(C1)N2CC(=O)Nc1ccccc1` (stereo not given), -9.69%.
To `COc1ccc(OCCNC(=O)c2cc(C3CC3)nc3c2cnn3C(C)C)cc1` belongs -7.42%; to `Cc1cc(C(=O)OCC(=O)Nc2ccccc2Cl)c(C)o1`, -4%; to `CC1C(=O)N2CCCc3cc(S(=O)(=O)NCc4ccc(F)cc4)cc1c32` (stereo not given), 2.55%.
Consider `C=CCn1c(SCC(=O)NC(=O)Cc2ccccc2)nc2ccccc2c1=O`, for which the inhibition is -2.51%.
To `COc1ccc(Cl)cc1C(=O)OCC(=O)NCc1cccs1` belongs -0.428%.
Under `O=C(CSc1ncnc2sccc12)NC1CCS(=O)(=O)C1` (stereo not given) stands -0.589%; under `COc1cccc(C(=O)Nc2ccc(N3CCN(C(=O)c4ccco4)CC3)cc2)c1`, -0.228%; under `CCN1CCN(Cc2nc3c(c(=O)n(C)c(=O)n3C)n2CC(=O)c2ccccc2)CC1`, 98.2% (active).
To `CCOc1ccccc1OCC(=O)Nc1ccccc1C(=O)NC1CC1` belongs 20.6%; to `COc1ccc(-c2cc(C(=O)N(C)Cc3ccc(OC)c(OC)c3OC)c3ccccc3n2)cc1OC`, 0.485%.
In the case of `CCCCn1c(N)c(N(CCOC)C(=O)c2cccc(S(=O)(=O)N3CCCCC3)c2)c(=O)[nH]c1=O`, the inhibition was -6.18%.
To `COc1ccc(OCC(=O)Nc2ccc(N3CCC(C)CC3)cc2)cc1` belongs 1.79%.
Under `COc1ccc(C(=O)C(C)OC(=O)c2cccc(S(=O)(=O)Nc3c(C)n(C)n(-c4ccccc4)c3=O)c2)cc1` (stereo not given) stands -0.831%.
`Cc1ccc(C(=O)NCCNC(=O)c2ccccc2)cc1`: the inhibition was -3.69%.
`COC(=O)c1ccc(CSc2ccc(S(=O)(=O)N3CCCCC3)cn2)cc1`: the inhibition is 98.5% (active).
Under `Cc1ccc(Nc2nnc(SCc3ccccc3)s2)cc1` stands -12.9%; under `CCc1nc(SCC(=O)Nc2ccccc2OC)n[nH]1`, -18%.
As to `Cc1nn(CC(=O)Nc2nc3ccccc3s2)c(C)c1[N+](=O)[O-]`, the inhibition is -2.85%.
To `Cn1c(SCC(=O)Nc2nccs2)nnc1-c1cccnc1` belongs 2.9%; to `CN(C)c1ccc(-n2cccc2/C=N/n2cnnc2)cc1`, 98.6% (active).
On to `Cn1nnnc1SCC(=O)Nc1cccc(S(=O)(=O)N2CCCCC2)c1`, for which the inhibition was -1.39%.
Under `CC1(C)CC(=O)C=C(c2cccc3c2Oc2ccccc2S3)C1` stands -3.51%.
Under `Cc1ccc(SC(=O)COc2ccc(C)c(C)c2)cc1` stands 98.5% (active).
As for `Cc1c(C(=O)NC(=S)NCc2cccnc2)oc2ccccc12`, the inhibition is 93.3% (active).
To `Cc1ccccc1NC(=O)Cc1nc(COC(=O)c2cccnc2Cl)cs1` belongs 31.8%.
Regarding `COc1ccc(NC(=O)CNc2cc(S(=O)(=O)N3CCOCC3)ccc2N2CCOCC2)c(OC)c1`, the inhibition is 1.23%.
To `CCOc1ccccc1Oc1cn[nH]c1-c1ccc(OC)cc1O` belongs 59.2%; to `COc1ccc(-c2csc(Cc3nc(O)cs3)n2)cc1`, 86.8% (active); to `O=C(NCC(=O)N1CCCC(C(F)(F)F)C1)c1ccccc1F` (stereo not given), -7.32%.
Under `COc1ccc(C(=O)NC(=S)NNC(=O)CCc2ccccc2)cc1` stands 24.8%.

(Values after PubChem BioAssay AID485317 (Broad Institute, 2010).)
